# Test results reported in PMC11006913.
# Legend:
# Test in all cases: PBM; 200 nM protein, PBS
# Conditions in all cases: dsDNA, one strand shown
# HOXB9 [1] = molecular target: HOXB9 (Homo sapiens, UniProt P17482 171-250, T197M)
# HOXB9 [2] = molecular target: HOXB9 (Homo sapiens, UniProt P17482 171-250)
# HOXB9 [3] = molecular target: HOXB9 (Homo sapiens, UniProt P17482 171-250, R186Q)
# VAX1 [4] = molecular target: VAX1 (Homo sapiens, UniProt Q5SQQ9 86-172)
# VAX1 [5] = molecular target: VAX1 (Homo sapiens, UniProt Q5SQQ9 86-172, T142I)
# VAX1 [6] = molecular target: VAX1 (Homo sapiens, UniProt Q5SQQ9 86-172, K157R)
# HOXA2 [7] = molecular target: HOXA2 (Homo sapiens, UniProt O43364 129-215, R185T)
# HOXA2 [8] = molecular target: HOXA2 (Homo sapiens, UniProt O43364 129-215, R185K)
# HOXA2 [9] = molecular target: HOXA2 (Homo sapiens, UniProt O43364 129-215, Y150S)
# HOXA2 [10] = molecular target: HOXA2 (Homo sapiens, UniProt O43364 129-215)
# PITX2 = PITX2 (Homo sapiens, UniProt Q99697 72-157)
# ALX1 [11] = molecular target: ALX1 (Homo sapiens, UniProt Q15699 118-204, L144V)
# ALX1 [12] = molecular target: ALX1 (Homo sapiens, UniProt Q15699 118-204, L144R)
# ALX1 [13] = molecular target: ALX1 (Homo sapiens, UniProt Q15699 118-204)
# MSX2 [14] = molecular target: MSX2 (Homo sapiens, UniProt P35548 130-214, R199I)
# MSX2 [15] = molecular target: MSX2 (Homo sapiens, UniProt P35548 130-214)
# MSX2 [16] = molecular target: MSX2 (Homo sapiens, UniProt P35548 130-214, F161Y)
# NKX2-6 = molecular target: T1, NKX2-6 (Homo sapiens, UniProt A6NCS4 118-204, R150C)
# T1 sequence: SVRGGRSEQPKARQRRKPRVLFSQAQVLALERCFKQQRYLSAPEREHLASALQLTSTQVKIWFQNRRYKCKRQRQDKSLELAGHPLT
# HOXB9 (Homo sapiens, UniProt P17482 171-250), sequence (P17482 171-250): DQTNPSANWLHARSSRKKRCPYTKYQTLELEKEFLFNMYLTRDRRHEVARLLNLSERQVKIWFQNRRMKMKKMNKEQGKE
# HOXB9 (Homo sapiens, UniProt P17482 171-250, R186Q), sequence (P17482 171-250 R186Q): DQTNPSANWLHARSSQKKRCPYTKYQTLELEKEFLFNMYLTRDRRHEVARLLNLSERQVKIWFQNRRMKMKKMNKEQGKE
# HOXB9 (Homo sapiens, UniProt P17482 171-250, T197M), sequence (P17482 171-250 T197M): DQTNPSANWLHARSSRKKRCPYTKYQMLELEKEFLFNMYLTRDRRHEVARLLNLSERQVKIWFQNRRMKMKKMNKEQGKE
# ALX1 (Homo sapiens, UniProt Q15699 118-204, L144R), sequence (Q15699 118-204 L144R): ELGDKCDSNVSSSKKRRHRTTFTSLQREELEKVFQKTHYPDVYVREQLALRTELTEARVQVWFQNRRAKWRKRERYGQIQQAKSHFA
# VAX1 (Homo sapiens, UniProt Q5SQQ9 86-172), sequence (Q5SQQ9 86-172): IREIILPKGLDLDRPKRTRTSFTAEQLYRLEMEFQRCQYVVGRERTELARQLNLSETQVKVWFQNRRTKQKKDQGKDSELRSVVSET
# HOXA2 (Homo sapiens, UniProt O43364 129-215, R185K), sequence (O43364 129-215 R185K): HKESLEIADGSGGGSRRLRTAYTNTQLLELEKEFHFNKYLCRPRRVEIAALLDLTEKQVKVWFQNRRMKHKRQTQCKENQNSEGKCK
# HOXA2 (Homo sapiens, UniProt O43364 129-215), sequence (O43364 129-215): as the sequence (O43364 129-215 R185K) above, with K57R counted along it
# ALX1 (Homo sapiens, UniProt Q15699 118-204), sequence (Q15699 118-204): as the sequence (Q15699 118-204 L144R) above, with R27L counted along it
# VAX1 (Homo sapiens, UniProt Q5SQQ9 86-172, T142I), sequence (Q5SQQ9 86-172 T142I): as the sequence (Q5SQQ9 86-172) above, with T57I counted along it
# MSX2 (Homo sapiens, UniProt P35548 130-214, R199I), sequence (P35548 130-214 R199I): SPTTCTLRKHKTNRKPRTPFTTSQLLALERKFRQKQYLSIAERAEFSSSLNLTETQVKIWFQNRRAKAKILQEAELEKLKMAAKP
# HOXA2 (Homo sapiens, UniProt O43364 129-215, Y150S), sequence (O43364 129-215 Y150S): as the sequence (O43364 129-215 R185K) above, with Y22S, K57R counted along it
# MSX2 (Homo sapiens, UniProt P35548 130-214, F161Y), sequence (P35548 130-214 F161Y): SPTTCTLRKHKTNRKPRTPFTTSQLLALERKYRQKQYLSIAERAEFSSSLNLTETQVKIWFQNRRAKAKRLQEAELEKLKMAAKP
# VAX1 (Homo sapiens, UniProt Q5SQQ9 86-172, K157R), sequence (Q5SQQ9 86-172 K157R): as the sequence (Q5SQQ9 86-172) above, with K72R counted along it
# MSX2 (Homo sapiens, UniProt P35548 130-214), sequence (P35548 130-214): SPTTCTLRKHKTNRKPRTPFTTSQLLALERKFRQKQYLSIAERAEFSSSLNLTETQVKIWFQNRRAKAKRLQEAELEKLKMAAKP
# ALX1 (Homo sapiens, UniProt Q15699 118-204, L144V), sequence (Q15699 118-204 L144V): as the sequence (Q15699 118-204 L144R) above, with R27V counted along it
# HOXA2 (Homo sapiens, UniProt O43364 129-215, R185T), sequence (O43364 129-215 R185T): as the sequence (O43364 129-215 R185K) above, with K57T counted along it
sequence,measurement,setting,value
AGCATCCG,binding signal,HOXB9 [1],"8.64 upbm affinity estimate (log intensity, higher = more binding, comparable within an allelic series)"
same,binding signal,HOXB9 [2],"8.73 upbm affinity estimate (log intensity, higher = more binding, comparable within an allelic series)"
same,binding signal,HOXB9 [3],"8.71 upbm affinity estimate (log intensity, higher = more binding, comparable within an allelic series)"
GACTGACC,binding signal,HOXB9 [1],"8.57 upbm affinity estimate (log intensity, higher = more binding, comparable within an allelic series)"
same,binding signal,HOXB9 [2],"8.7 upbm affinity estimate (log intensity, higher = more binding, comparable within an allelic series)"
same,binding signal,HOXB9 [3],"8.7 upbm affinity estimate (log intensity, higher = more binding, comparable within an allelic series)"
CCGGACGC,binding signal,HOXB9 [1],"8.6 upbm affinity estimate (log intensity, higher = more binding, comparable within an allelic series)"
same,binding signal,HOXB9 [2],"8.5 upbm affinity estimate (log intensity, higher = more binding, comparable within an allelic series)"
same,binding signal,VAX1 [4],"7.11 upbm affinity estimate (log intensity, higher = more binding, comparable within an allelic series)"
same,binding signal,HOXB9 [3],"8.59 upbm affinity estimate (log intensity, higher = more binding, comparable within an allelic series)"
same,binding signal,VAX1 [5],"7.2 upbm affinity estimate (log intensity, higher = more binding, comparable within an allelic series)"
same,binding signal,VAX1 [6],"7.16 upbm affinity estimate (log intensity, higher = more binding, comparable within an allelic series)"
CTCAGGCC,binding signal,HOXB9 [1],"8.41 upbm affinity estimate (log intensity, higher = more binding, comparable within an allelic series)"
same,binding signal,HOXA2 [7],"7.06 upbm affinity estimate (log intensity, higher = more binding, comparable within an allelic series)"
same,binding signal,HOXB9 [2],"8.36 upbm affinity estimate (log intensity, higher = more binding, comparable within an allelic series)"
same,binding signal,HOXA2 [8],"10.3 upbm affinity estimate (log intensity, higher = more binding, comparable within an allelic series)"
same,binding signal,HOXB9 [3],"8.4 upbm affinity estimate (log intensity, higher = more binding, comparable within an allelic series)"
same,binding signal,HOXA2 [9],"10.4 upbm affinity estimate (log intensity, higher = more binding, comparable within an allelic series)"
same,binding signal,HOXA2 [10],"7.06 upbm affinity estimate (log intensity, higher = more binding, comparable within an allelic series)"
CCCGCAAG,binding signal,HOXB9 [1],"8.42 upbm affinity estimate (log intensity, higher = more binding, comparable within an allelic series)"
same,binding signal,HOXB9 [2],"8.44 upbm affinity estimate (log intensity, higher = more binding, comparable within an allelic series)"
same,binding signal,PITX2,"7.91 upbm affinity estimate (log intensity, higher = more binding, comparable within an allelic series)"
same,binding signal,HOXB9 [3],"8.51 upbm affinity estimate (log intensity, higher = more binding, comparable within an allelic series)"
CCTAGCCG,binding signal,HOXB9 [1],"8.53 upbm affinity estimate (log intensity, higher = more binding, comparable within an allelic series)"
same,binding signal,HOXB9 [2],"8.64 upbm affinity estimate (log intensity, higher = more binding, comparable within an allelic series)"
same,binding signal,ALX1 [11],"6.49 upbm affinity estimate (log intensity, higher = more binding, comparable within an allelic series)"
same,binding signal,ALX1 [12],"6.54 upbm affinity estimate (log intensity, higher = more binding, comparable within an allelic series)"
same,binding signal,HOXB9 [3],"8.65 upbm affinity estimate (log intensity, higher = more binding, comparable within an allelic series)"
same,binding signal,ALX1 [13],"6.41 upbm affinity estimate (log intensity, higher = more binding, comparable within an allelic series)"
CCCCTCGA,binding signal,HOXB9 [1],"8.73 upbm affinity estimate (log intensity, higher = more binding, comparable within an allelic series)"
same,binding signal,HOXB9 [2],"8.55 upbm affinity estimate (log intensity, higher = more binding, comparable within an allelic series)"
same,binding signal,HOXB9 [3],"8.57 upbm affinity estimate (log intensity, higher = more binding, comparable within an allelic series)"
CCCGCGAG,binding signal,HOXB9 [1],"8.58 upbm affinity estimate (log intensity, higher = more binding, comparable within an allelic series)"
same,binding signal,HOXB9 [2],"8.45 upbm affinity estimate (log intensity, higher = more binding, comparable within an allelic series)"
same,binding signal,HOXB9 [3],"8.39 upbm affinity estimate (log intensity, higher = more binding, comparable within an allelic series)"
GGACCTAC,binding signal,HOXB9 [1],"8.72 upbm affinity estimate (log intensity, higher = more binding, comparable within an allelic series)"
same,binding signal,HOXB9 [2],"8.47 upbm affinity estimate (log intensity, higher = more binding, comparable within an allelic series)"
same,binding signal,HOXB9 [3],"8.62 upbm affinity estimate (log intensity, higher = more binding, comparable within an allelic series)"
CCGTGAGG,binding signal,HOXB9 [1],"8.4 upbm affinity estimate (log intensity, higher = more binding, comparable within an allelic series)"
same,binding signal,HOXB9 [2],"8.23 upbm affinity estimate (log intensity, higher = more binding, comparable within an allelic series)"
same,binding signal,MSX2 [14],"9.41 upbm affinity estimate (log intensity, higher = more binding, comparable within an allelic series)"
same,binding signal,MSX2 [15],"9.11 upbm affinity estimate (log intensity, higher = more binding, comparable within an allelic series)"
same,binding signal,HOXB9 [3],"8.2 upbm affinity estimate (log intensity, higher = more binding, comparable within an allelic series)"
same,binding signal,MSX2 [16],"9.23 upbm affinity estimate (log intensity, higher = more binding, comparable within an allelic series)"
CCACGCCG,binding signal,HOXB9 [1],"8.48 upbm affinity estimate (log intensity, higher = more binding, comparable within an allelic series)"
same,binding signal,HOXB9 [2],"8.38 upbm affinity estimate (log intensity, higher = more binding, comparable within an allelic series)"
same,binding signal,HOXB9 [3],"8.41 upbm affinity estimate (log intensity, higher = more binding, comparable within an allelic series)"
CGCTACCG,binding signal,HOXB9 [1],"8.45 upbm affinity estimate (log intensity, higher = more binding, comparable within an allelic series)"
same,binding signal,HOXB9 [2],"8.54 upbm affinity estimate (log intensity, higher = more binding, comparable within an allelic series)"
same,binding signal,NKX2-6,"9.4 upbm affinity estimate (log intensity, higher = more binding, comparable within an allelic series)"
same,binding signal,HOXB9 [3],"8.56 upbm affinity estimate (log intensity, higher = more binding, comparable within an allelic series)"
